Where “and” joins values, the source holds several entries; their conditions need not be identical. Equal values may be shown once. Inconclusive results are not listed. A call without a number means that no potency is given here. The source holds several records for some structures; these can differ, active in one and inactive in another. Calls of active or inactive are those of the source. Unless noted, calls come from the whole dose curve; as a rule, active = well fitted curve in the direction sought with a large enough effect; inconclusive = small, poorly fitted or top-dose-only effect, or another doubt; inactive = no such curve, though single readings can be large; an effect the other way counts as inactive or inconclusive.
Tests used:
[1] = molecular target: 3',5'-cyclic-AMP phosphodiesterase 4B (Homo sapiens) (UniProt Q07343); test: qHTS Assay for Inhibitors of PDE-IV (AID 607; active = well fitted activation curve with a large enough effect in the main read-out, with a control signal flat, not every such curve was filed as active; note: potency is the fitted concentration of half-maximal effect)
Sequence of 3',5'-cyclic-AMP phosphodiesterase 4B (Homo sapiens) (Q07343 whole entry, looked up): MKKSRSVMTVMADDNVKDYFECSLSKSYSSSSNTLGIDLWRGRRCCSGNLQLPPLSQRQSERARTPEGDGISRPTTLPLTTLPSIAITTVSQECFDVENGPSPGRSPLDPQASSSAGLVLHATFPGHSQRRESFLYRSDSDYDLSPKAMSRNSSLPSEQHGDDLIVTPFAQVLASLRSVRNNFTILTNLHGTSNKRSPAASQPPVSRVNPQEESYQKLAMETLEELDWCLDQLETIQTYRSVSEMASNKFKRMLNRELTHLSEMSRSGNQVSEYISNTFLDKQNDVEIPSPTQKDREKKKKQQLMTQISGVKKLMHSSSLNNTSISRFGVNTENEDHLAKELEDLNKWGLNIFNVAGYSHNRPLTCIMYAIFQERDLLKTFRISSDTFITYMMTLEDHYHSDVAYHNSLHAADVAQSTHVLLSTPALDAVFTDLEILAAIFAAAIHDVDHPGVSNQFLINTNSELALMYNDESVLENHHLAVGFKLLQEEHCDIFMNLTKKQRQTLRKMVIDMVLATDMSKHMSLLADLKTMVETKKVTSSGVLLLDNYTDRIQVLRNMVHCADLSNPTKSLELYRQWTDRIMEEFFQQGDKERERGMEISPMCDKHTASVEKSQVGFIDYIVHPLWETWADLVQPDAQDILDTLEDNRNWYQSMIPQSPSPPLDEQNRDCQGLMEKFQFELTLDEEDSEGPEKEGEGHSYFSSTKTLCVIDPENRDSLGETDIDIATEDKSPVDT
Outline: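 ACTOne HEK293 cells carry a modified cAMP-gated CNG channel and express endogenous PDE4; plated 1000 cells/well, compounds up to 22.9 uM final. Membrane-potential dye fluorescence (ex 535/em 590) was read; parental cells received 10 uM forskolin + 100 uM RO 20-1724.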

[2] = molecular target: Guanine nucleotide-binding protein G(i) subunit alpha-1 (Homo sapiens) (UniProt P63096); test: qHTS Assay for Inhibitors of RGS12 GoLoco Motif Activity (Green Fluorophore) (AID 879);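 note: negative values mean loss of peptide binding seen as reduced polarization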
Sequence of Guanine nucleotide-binding protein G(i) subunit alpha-1 (Homo sapiens) (P63096 whole entry, looked up): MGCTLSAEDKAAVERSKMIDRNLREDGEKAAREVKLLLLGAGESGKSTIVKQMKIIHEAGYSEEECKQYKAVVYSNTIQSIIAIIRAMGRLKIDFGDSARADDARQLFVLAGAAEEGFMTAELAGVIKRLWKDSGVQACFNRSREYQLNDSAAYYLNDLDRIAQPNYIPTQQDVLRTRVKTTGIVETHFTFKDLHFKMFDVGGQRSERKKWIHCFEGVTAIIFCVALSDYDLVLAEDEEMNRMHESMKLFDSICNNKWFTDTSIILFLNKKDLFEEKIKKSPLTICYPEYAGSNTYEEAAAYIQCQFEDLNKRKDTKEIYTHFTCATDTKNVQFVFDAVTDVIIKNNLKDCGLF
Outline: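 Fluorescence polarization assay: 50 nM Gαi1 with 10 nM FITC-labeled RGS12 GoLoco peptide in 10 mM Tris pH 7.5, 150 mM NaCl, 0.1 mM GDP, 0.05% NP40, 10 min at room temperature with compound.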

[3] = molecular target: Cytochrome P450 3A4 (Homo sapiens) (UniProt P08684); test: qHTS Assay for Inhibitors and Substrates of Cytochrome P450 3A4 (AID 884); note: nearly all actives have a fitted effect of over 50% in size; note: potency is the fitted concentration of half-maximal effect
Sequence of Cytochrome P450 3A4 (Homo sapiens) (P08684 whole entry, looked up): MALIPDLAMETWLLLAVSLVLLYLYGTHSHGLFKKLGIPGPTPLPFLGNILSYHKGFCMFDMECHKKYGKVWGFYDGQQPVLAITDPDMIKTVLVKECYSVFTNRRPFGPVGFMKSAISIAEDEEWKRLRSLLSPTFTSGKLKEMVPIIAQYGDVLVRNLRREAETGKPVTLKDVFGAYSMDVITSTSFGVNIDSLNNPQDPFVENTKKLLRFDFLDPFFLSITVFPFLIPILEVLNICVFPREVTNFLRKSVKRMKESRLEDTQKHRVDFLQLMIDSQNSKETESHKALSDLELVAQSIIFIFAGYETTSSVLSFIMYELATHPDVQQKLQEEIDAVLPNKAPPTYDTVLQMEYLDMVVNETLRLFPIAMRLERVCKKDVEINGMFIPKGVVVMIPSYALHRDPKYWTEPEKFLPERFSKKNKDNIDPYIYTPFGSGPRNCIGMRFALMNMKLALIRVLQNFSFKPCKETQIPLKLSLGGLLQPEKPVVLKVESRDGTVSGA
Outline: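 20 nM human CYP3A4 with 25 uM Luciferin-PPXE (at KM) in 200 mM KPO4, preincubated 10 min with compound; NADPH regeneration started a 60 min RT reaction. Luciferin detected by luminescence, normalized to 57 uM ketoconazole as full inhibition.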

[4] = molecular target: Cytochrome P450 2D6 (Homo sapiens) (UniProt P10635); test: qHTS Assay for Inhibitors and Substrates of Cytochrome P450 2D6 (AID 891); note: nearly all actives have a fitted effect of over 60% in size; note: potency is the fitted concentration of half-maximal effect
Sequence of Cytochrome P450 2D6 (Homo sapiens) (P10635 whole entry, looked up): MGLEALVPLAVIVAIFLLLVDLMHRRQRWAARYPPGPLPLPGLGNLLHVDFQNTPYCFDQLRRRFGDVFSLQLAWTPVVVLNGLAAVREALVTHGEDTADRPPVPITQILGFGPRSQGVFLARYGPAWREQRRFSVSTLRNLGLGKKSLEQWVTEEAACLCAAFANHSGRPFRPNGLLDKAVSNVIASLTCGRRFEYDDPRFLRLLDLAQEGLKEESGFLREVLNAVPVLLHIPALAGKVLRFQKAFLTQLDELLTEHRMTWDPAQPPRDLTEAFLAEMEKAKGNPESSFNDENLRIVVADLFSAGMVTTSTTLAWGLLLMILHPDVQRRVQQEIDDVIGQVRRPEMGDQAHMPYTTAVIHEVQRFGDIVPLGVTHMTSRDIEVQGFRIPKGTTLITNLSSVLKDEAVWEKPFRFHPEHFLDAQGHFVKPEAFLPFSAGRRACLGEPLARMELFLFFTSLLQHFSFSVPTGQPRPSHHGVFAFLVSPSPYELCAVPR
Outline: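 Human CYP2D6 (5 nM) with 30 uM Luciferin-ME EGE (at Km) in 100 mM KPO4, compound preincubated 10 min, then NADPH regeneration system for 60 min at room temperature. Luciferin read by luminescence; normalized to 1.43 uM quinidine.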

[5] = molecular target: Cytochrome P450 3A4 (Homo sapiens) (UniProt P08684); test: qHTS Assay for Activators of Cytochrome P450 3A4 (AID 885); note: nearly all actives have a fitted effect of over 65% in size; note: potency is the fitted concentration of half-maximal effect
Outline: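 20nM CYP3A4 + 25uM Luciferin-PPXE (=KM), 200mM KPO4; cpd 10 min RT; NADPH regen, 60 min RT; stop w/ detection buffer, 20 min; luminescence. Normalized to 57 uM ketoconazole.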

[6] = molecular target: Cytochrome P450 2C9 (Homo sapiens) (UniProt P11712); test: qHTS Assay for Inhibitors and Substrates of Cytochrome P450 2C9 (AID 883); note: nearly all actives have a fitted effect of over 60% in size
Sequence of Cytochrome P450 2C9 (Homo sapiens) (P11712 whole entry, looked up): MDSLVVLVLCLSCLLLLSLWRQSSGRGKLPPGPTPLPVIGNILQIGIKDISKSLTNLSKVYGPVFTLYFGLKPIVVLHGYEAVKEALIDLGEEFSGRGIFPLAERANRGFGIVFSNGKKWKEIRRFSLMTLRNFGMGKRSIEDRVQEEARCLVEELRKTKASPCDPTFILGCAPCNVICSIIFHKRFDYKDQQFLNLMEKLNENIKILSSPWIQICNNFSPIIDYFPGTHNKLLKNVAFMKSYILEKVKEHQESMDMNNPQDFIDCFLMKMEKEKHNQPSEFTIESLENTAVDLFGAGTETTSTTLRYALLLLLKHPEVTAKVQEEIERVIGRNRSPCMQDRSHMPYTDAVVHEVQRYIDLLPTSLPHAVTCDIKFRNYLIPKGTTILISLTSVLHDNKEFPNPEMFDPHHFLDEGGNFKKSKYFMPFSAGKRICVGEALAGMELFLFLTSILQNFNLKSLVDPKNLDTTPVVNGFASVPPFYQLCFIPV
Outline: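 10nM CYP2C9 + 100uM Luciferin-H (=KM), 25mM KPO4; cpd 10 min 37C; NADPH regen, 60 min 37C; stop/detect with P450 Glo-Buffer 20 min; luminescence. Norm. to 57uM sulphaphenazole as full inhibition.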

**Q.** What does the source list for `NC(N)=NC(N)=Nc1ccccc1`?
**A.** Potency [1]: inactive; Potency [2]: inactive; Potency [3]: inactive; Potency [4]: inactive

**Q.** Which results are given for `c1ccc2nc(C3=NCCN3)ccc2c1`?
**A.** Potency [1]: inactive; Potency [2]: inactive; Potency [5]: inactive

**Q.** For `NC(=O)CNCCC(c1ccccc1)c1ccccc1`, which Potency [1] is on record?
**A.** The Potency was “inactive”.

**Q.** What about the Potency [2] of the same compound?
**A.** Its Potency is “inactive”.

**Q.** And the Potency [5]?
**A.** The Potency was “inactive”.

**Q.** With `N#CC(C#N)=C(N)/C(C#N)=C/c1ccc(O)cc1` as the compound, how does the Potency [1] read?
**A.** The Potency was “inactive”.

**Q.** And the Potency [2]?
**A.** Its Potency is “inactive”.

**Q.** And the Potency [5]?
**A.** The Potency was “inactive”.

**Q.** What does the source list for `CCCCCCN(CCCCCC)C(=O)Cc1c(-c2ccc(F)cc2)[nH]c2ccccc12`?
**A.** Potency [1]: inactive; Potency [2]: inactive; Potency [3]: 2.51 µM (active); Potency [4]: inactive

**Q.** With `NC[C@@H]1O[C@H](c2ccccc2)Cc2c1ccc(O)c2O` as the compound, how does the Potency [1] read?
**A.** The Potency was “inactive”.

**Q.** And the Potency [5]?
**A.** Its Potency is “inactive”.

**Q.** Which Potency [1] does the source give for `COc1ccccc1N1CCN(CCCCN2C(=O)c3ccccc3C2=O)CC1` here?
**A.** Its Potency is “inactive”.

**Q.** What about the Potency [2] of the same compound?
**A.** Its Potency is “inactive”.

**Q.** And the Potency [5]?
**A.** Its Potency is “inactive”.

**Q.** For `O=C1Cc2c([nH]c3ccc(Br)cc23)-c2ccccc2N1`, which Potency [1] is on record?
**A.** The Potency was “inactive”.

**Q.** And the Potency [2]?
**A.** The Potency was “inactive”.

**Q.** What about the Potency [5] of the same compound?
**A.** The Potency was “inactive”.

**Q.** What about the Potency [4] of the same compound?
**A.** Its Potency is “inactive and 398 nM (active)”.

**Q.** What does the source list for `O=c1onc2n1-c1cc(Br)ccc1OC2`?
**A.** Potency [1]: inactive; Potency [2]: inactive; Potency [5]: inactive

**Q.** What does the source list for `O=C(O)c1cc2cc(F)ccc2[nH]1`?
**A.** Potency [1]: inactive; Potency [2]: inactive; Potency [3]: inactive; Potency [4]: inactive

**Q.** Which results are given for `NC/C=C\C(=O)O`?
**A.** Potency [1]: inactive; Potency [2]: inactive; Potency [3]: inactive; Potency [4]: inactive

**Q.** What does the source list for `Cc1cccc(C(=O)NCN2CCN(c3ccccc3C#N)CC2)c1`?
**A.** Potency [1]: inactive; Potency [2]: inactive; Potency [5]: inactive

**Q.** For `Fc1ccc(CN(C2=NCCN2)c2c(Cl)cccc2Cl)cc1`, which Potency [1] is on record?
**A.** The Potency was “inactive”.

**Q.** What about the Potency [2] of the same compound?
**A.** Its Potency is “inactive”.

**Q.** And the Potency [4]?
**A.** Its Potency is 1.26 µM (active).

**Q.** Which Potency [1] does the source give for `CCn1c(=O)[nH]c2cc(Cl)c(Cl)cc21` here?
**A.** The Potency was “inactive”.

**Q.** And the Potency [2]?
**A.** Its Potency is “inactive”.

**Q.** And the Potency [4]?
**A.** The Potency was “inactive”.

**Q.** For `Nc1ncnc2c1c(-c1ccc(Oc3ccccc3)cc1)cn2C1CCCC1`, which Potency [1] is on record?
**A.** The Potency was “inactive”.

**Q.** What about the Potency [2] of the same compound?
**A.** Its Potency is “inactive”.

**Q.** And the Potency [3]?
**A.** The Potency was “inactive”.

**Q.** And the Potency [5]?
**A.** Its Potency is 3.16 µM (active).

**Q.** Which results are given for `CC(C)(CO)Cc1cc(C(C)(C)C)c(O)c(C(C)(C)C)c1`?
**A.** Potency [1]: inactive; Potency [2]: inactive; Potency [3]: 2.51 µM (active); Potency [4]: inactive

**Q.** For `NCCS(=O)O`, which Potency [1] is on record?
**A.** Its Potency is “inactive”.

**Q.** And the Potency [2]?
**A.** Its Potency is “inactive”.

**Q.** And the Potency [4]?
**A.** Its Potency is “inactive”.

**Q.** With `O=c1onc2cnc3ccccc3n12` as the compound, how does the Potency [1] read?
**A.** Its Potency is “inactive”.

**Q.** What about the Potency [2] of the same compound?
**A.** Its Potency is “inactive”.

**Q.** What about the Potency [3] of the same compound?
**A.** The Potency was 10 µM (active).

**Q.** What about the Potency [4] of the same compound?
**A.** Its Potency is “inactive”.

**Q.** Which results are given for `CCc1ccc2c(-c3cccc(Cl)c3)nc(=O)n(CC)c2n1`?
**A.** Potency [1]: 0.012 µM (active); Potency [5]: inactive

**Q.** Which results are given for `COc1ccc(CCN(C)CCc2ccc(OC)c(OC)c2)cc1OC`?
**A.** Potency [1]: inactive; Potency [2]: inactive; Potency [5]: inactive

**Q.** `N=C(N)SCCc1cnc[nH]1` was tested. Which Potency [1] did it give?
**A.** Its Potency is “inactive”.

**Q.** And the Potency [2]?
**A.** The Potency was “inactive”.

**Q.** And the Potency [5]?
**A.** Its Potency is “inactive”.

**Q.** What about the Potency [4] of the same compound?
**A.** The Potency was 6.31 µM (active).

**Q.** Which results are given for `CNC(=O)c1cc2c(cn1)[nH]c1ccccc12`?
**A.** Potency [1]: inactive; Potency [2]: inactive; Potency [5]: inactive; Potency [4]: inactive

**Q.** With `Nc1ccc(N2C(=O)c3ccccc3C2=O)c(Cl)c1` as the compound, how does the Potency [1] read?
**A.** The Potency was “inactive”.

**Q.** And the Potency [2]?
**A.** The Potency was “inactive”.

**Q.** What about the Potency [5] of the same compound?
**A.** The Potency was “inactive”.

**Q.** For `CNCCNS(=O)(=O)c1cccc2cnccc12`, which Potency [1] is on record?
**A.** Its Potency is “inactive”.

**Q.** What about the Potency [2] of the same compound?
**A.** Its Potency is “inactive”.

**Q.** And the Potency [5]?
**A.** Its Potency is “inactive”.

**Q.** For `CC(=O)NNC(=O)N1Cc2ccccc2Oc2ccc(Cl)cc21`, which Potency [1] is on record?
**A.** The Potency was “inactive”.

**Q.** And the Potency [2]?
**A.** Its Potency is “inactive”.

**Q.** What about the Potency [5] of the same compound?
**A.** The Potency was “inactive”.

**Q.** And the Potency [4]?
**A.** Its Potency is 6.31 µM (active).

**Q.** For `CN(C)S(=O)(=O)c1ccc2c(c1)/C(=C/c1cc3c([nH]1)CCCC3)C(=O)N2`, which Potency [1] is on record?
**A.** Its Potency is “inactive”.

**Q.** And the Potency [2]?
**A.** Its Potency is “inactive”.

**Q.** And the Potency [3]?
**A.** The Potency was 5.01 µM (active).

**Q.** What about the Potency [5] of the same compound?
**A.** Its Potency is “inactive”.

**Q.** For `CCCCOC(=O)NS(=O)(=O)c1sc(CC(C)C)cc1-c1ccc(Cn2c(CC)nc3c(C)cc(C)nc32)cc1`, which Potency [1] is on record?
**A.** The Potency was “inactive”.

**Q.** And the Potency [2]?
**A.** Its Potency is “inactive”.

**Q.** And the Potency [3]?
**A.** Its Potency is 3.16 µM (active).

**Q.** Which results are given for `c1ccc(CN2CCC3(CCCc4ccccc43)CC2)cc1`?
**A.** Potency [1]: inactive; Potency [2]: inactive; Potency [3]: inactive; Potency [4]: 0.251 µM (active)

**Q.** `O=c1[nH]ccc2c(O)cccc12` was tested. Which Potency [6] did it give?
**A.** The Potency was “inactive”.

**Q.** `C[C@H](NC(=O)/C(C#N)=C/c1ccc(O)c(O)c1)c1ccccc1` was tested. Which Potency [6] did it give?
**A.** The Potency was “inactive”.

**Q.** What about the Potency [5] of the same compound?
**A.** Its Potency is “inactive”.

**Q.** For `Cc1ccc([N+](=O)[O-])cc1S(=O)(=O)N(C)C`, which Potency [5] is on record?
**A.** The Potency was “inactive”.

**Q.** What does the source list for `Nc1ccc(-c2nc3ccc(-c4nc5ccc(N)cc5[nH]4)cc3[nH]2)cc1`?
**A.** Potency [2]: inactive; Potency [3]: 0.0631 µM (active); Potency [5]: inactive

**Q.** How did the Potency [3] turn out when `O=C1OC(=O)C2C3CCC(O3)C12` (configuration not stated) was run?
**A.** Its Potency is “inactive”.

**Q.** With `C=C(C)C1CC=C(C(=O)O)CC1` (configuration not stated) as the compound, how does the Potency [3] read?
**A.** The Potency was “inactive”.

**Q.** With `CN(C)CCCc1cc(C(=O)Nc2ccc(-c3ccncc3)cc2)ccc1O` as the compound, how does the Potency [5] read?
**A.** The Potency was “inactive”.

**Q.** And the Potency [4]?
**A.** Its Potency is 5.01 µM (active).

**Q.** Which Potency [2] does the source give for `Cn1c(=O)c2[nH]c(C3CCCC3)nc2n(C)c1=O` here?
**A.** The Potency was “inactive”.

**Q.** What about the Potency [3] of the same compound?
**A.** Its Potency is 39.8 µM (active).

**Q.** And the Potency [5]?
**A.** Its Potency is “inactive”.

**Q.** With `S=C(S)N1CCCC1` as the compound, how does the Potency [2] read?
**A.** Its Potency is “inactive”.

**Q.** What about the Potency [5] of the same compound?
**A.** The Potency was “inactive”.

**Q.** Which Potency [2] does the source give for `Nc1ccc(-c2ccc3ccccc3n2)cc1` here?
**A.** The Potency was “inactive”.

**Q.** What about the Potency [3] of the same compound?
**A.** The Potency was 3.98 µM (active).

**Q.** What about the Potency [5] of the same compound?
**A.** Its Potency is “inactive”.

**Q.** With `O=C(O)c1ccccc1Nc1cccc(OCc2ccc3ccccc3n2)c1` as the compound, how does the Potency [2] read?
**A.** The Potency was “inactive”.

**Q.** And the Potency [3]?
**A.** Its Potency is 1.58 µM (active).

**Q.** And the Potency [4]?
**A.** The Potency was “inactive and 7.94 µM (active)”.

**Q.** For `O=C(O)/C=C/c1ccc(O)c(O)c1`, which Potency [2] is on record?
**A.** Its Potency is “inactive”.

**Q.** And the Potency [5]?
**A.** Its Potency is “inactive”.

**Q.** `O=C(O)c1cccnc1C(=O)O` was tested. Which Potency [2] did it give?
**A.** Its Potency is “inactive”.

**Q.** What about the Potency [3] of the same compound?
**A.** Its Potency is “inactive”.

**Q.** What about the Potency [4] of the same compound?
**A.** The Potency was “inactive”.
